# Source: PubChem BioAssay AID485360 (National Center for Advancing Translational Sciences (NCATS), 2010)
# Where “and” joins values, the source holds several entries; their conditions need not be identical. Equal values may be shown once. Hit rate of the full screen: of about 230,000 compounds, about 1,500 (0.65%) were called active. Inconclusive results (about 3%) are left out. Calls follow the shape of the dose curve; as a rule, active = well fitted inhibition curve with a large enough effect; inconclusive = small, poorly fitted or top-dose-only effect; inactive = no such curve, though single readings can be large or run the other way. Only a selection was taken, and actives are over-represented in it overall. The source holds several records for some structures; these can differ, active in one and inactive in another.
# Biological target: Lethal(3)malignant brain tumor-like protein 1 (Homo sapiens) (UniProt Q9Y468)
# Experiment: qHTS Assay for the Inhibitors of L3MBTL1; also: nearly all actives have a fitted effect of over 60% in size
# Conditions: AlphaScreen L3MBTL1–H3K9me1 peptide binding; series mostly up to 57.1 µM; activity, negative = inhibition: at the top concentration
# Source text: The histone code is comprised of many post-translational modifications that occur mainly in histone tail peptides. The identity and location of these marks are read by a variety of histone binding proteins that are emerging as important regulators of cellular differentiation and development and are increasingly being implicated in numerous disease states. Small molecule probes that disrupt the interaction between histone binding proteins and chromatin would enable a systematic chemical biology study of proteins that read the histone code and could potentially reveal new targets for drug discovery. However, no such small molecules are known. This dearth of quality molecular probes can largely be attributed to the novelty of the target class and the lack of screening assays. This proposal details the development of the first high-throughput screening assay for the discovery of inhibitors of methyl-lysine binding proteins and how it can be be used to initiate a full-scale discovery effort for antagonists of histone binding proteins. Specifically, this work focuses on an AlphaScreen(tm)-based HTS assay for Malignant Brain Tumor (MBT) domain-containing proteins, which bind to the lower methylation states of lysine residues present in histone tail peptides.
# To each well, 2 uL of L3MBTL1 protein (final 50 nM) and 1 uL biotinylated histone peptide monomethylated at Lys9 [b-AHA-H3(1-15)K9me1] (final 75 nM) was added using a nanoliter dispenser. Formation of a protein-peptide complex proceeded at room temperature for 30 min. A Kalypsys pin-tool was employed to transfer 23 nL of library compound solution in DMSO to each well. Cefsulodin, found in a pilot screen of the LOPAC library to be a weak inhibitor of L3MBTL1 binding, was used as an intraplate control with a 16-point titration in duplicate. Following a 30 min incubation of the protein-peptide complex with compounds at room temperature, a mixture of 40 ug/mL each streptavidin-coated donor and nickel chelate acceptor AlphaScreen beads (final 10 ug/mL) was added in a 1 uL dispense for a final volume of 4 uL. Plates were incubated, protected from the light for 30 min at room temperature. Microplates were then be read on an EnVision multilabel plate reader using the 1,536 plate HTS AlphaScreen aperture (excitation time 80 ms, measurement time 240 ms).
# % is scaled to controls: 0 for no effect and ±100 for the full control effect; potency is read from the fitted curve at half-maximal effect.
# Chain of Lethal(3)malignant brain tumor-like protein 1 (Homo sapiens) (Q9Y468 whole entry, looked up): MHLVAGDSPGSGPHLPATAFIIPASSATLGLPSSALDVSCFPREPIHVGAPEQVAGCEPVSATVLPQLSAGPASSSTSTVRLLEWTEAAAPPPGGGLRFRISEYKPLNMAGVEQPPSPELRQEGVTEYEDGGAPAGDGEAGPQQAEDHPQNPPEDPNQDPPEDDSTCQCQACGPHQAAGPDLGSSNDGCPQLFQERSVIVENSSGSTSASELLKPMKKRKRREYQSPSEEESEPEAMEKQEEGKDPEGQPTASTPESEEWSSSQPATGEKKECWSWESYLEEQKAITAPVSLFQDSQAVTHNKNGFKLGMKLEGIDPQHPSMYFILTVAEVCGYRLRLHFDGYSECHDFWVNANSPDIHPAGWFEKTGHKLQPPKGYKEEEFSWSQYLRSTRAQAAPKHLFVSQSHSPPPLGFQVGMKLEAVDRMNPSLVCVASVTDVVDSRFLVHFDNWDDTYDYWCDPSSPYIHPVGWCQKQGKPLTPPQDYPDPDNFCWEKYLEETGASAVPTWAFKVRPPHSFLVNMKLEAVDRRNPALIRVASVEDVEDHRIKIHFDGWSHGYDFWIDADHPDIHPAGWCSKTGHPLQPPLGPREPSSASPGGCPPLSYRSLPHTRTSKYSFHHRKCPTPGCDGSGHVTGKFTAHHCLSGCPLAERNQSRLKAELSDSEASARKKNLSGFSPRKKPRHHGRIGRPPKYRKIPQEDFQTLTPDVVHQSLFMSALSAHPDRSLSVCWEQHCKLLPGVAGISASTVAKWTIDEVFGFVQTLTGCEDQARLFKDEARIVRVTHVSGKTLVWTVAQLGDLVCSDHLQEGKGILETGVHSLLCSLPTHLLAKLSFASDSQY
SMILES,Potency,"activity, negative = inhibition"
CCOC(=O)c1cn[nH]c1NC(=S)Nc1ccccc1,,34.9% (inactive)
O=C(NCc1ccccn1)c1ccc2nc(-c3ccco3)c(-c3ccco3)nc2c1,3.55 µM (active),
CC(C)[C@H](NC(=O)N1c2ccccc2NC(=O)[C@@H]1C(C)C)C(=O)N[C@H](C(=O)O)c1ccccc1,,-10% (inactive)
Cc1cc(C(=O)N/N=C/c2cc([N+](=O)[O-])cc(C)c2O)n[nH]1,22.4 µM (active),
O=[N+]([O-])c1ccc(C=Nc2ccc(Cl)cc2Cl)s1,25.1 µM (active),
Cc1cc(C=O)c(C)n1-c1ccc(NC2CCCCC2)c([N+](=O)[O-])c1,15.8 µM (active),
Cc1ccc(Cn2c(C)nc3c(c2=O)c2nc4ccccc4nc2n3Cc2ccco2)cc1,17.8 µM (active),
Cc1occc1-c1nnc(SCC(=O)NC2(C#N)CCCC2)n1C,,-3.03% (inactive)
CCC(C)N(C(=O)CSc1nnnn1-c1ccccc1OC)C1CCS(=O)(=O)C1 (stereo not drawn),,-0.112% (inactive)
CCOc1cc(N2CCOCC2)c(OCC)cc1NC(=O)COc1cccc2cccnc12,,-2.29% (inactive)
O=C(Cc1ccc(S(=O)(=O)N2CCOCC2)s1)N1CCN(c2ccc(C(F)(F)F)cc2[N+](=O)[O-])CC1,,-6.57% (inactive)
O=C(CSc1nnc(COc2ccc(Cl)cc2)n1Cc1ccco1)N1CCNC1=O,,-3.91% (inactive)
Clc1ccccc1CSc1nnc(-c2ccco2)c(-c2ccco2)n1,8.91 µM (active),
C1=C(N2CCOCC2)/C(=C/c2nc3ccccc3[nH]2)CC1,25.1 µM (active),
CC(C)Oc1ccc(S(=O)(=O)N2CCOCC2)cc1NC(=O)C1CCCC1,,-1.04% (inactive)
O=C(N/N=C/C=C/c1ccco1)c1cccs1,31.6 µM (active),
Nc1ccc(Nc2cc(O)c3ncccc3c2)cc1,11.2 µM (active),
CC(C#N)(NC(=O)CN1CCN(S(=O)(=O)c2cc(C(F)(F)F)ccc2Cl)CC1)C1CC1 (stereo not drawn),,12.2% (inactive)
Cc1nc(-c2ccc(F)cc2)c(CC(=O)Nc2cccc(S(=O)(=O)N3CCOCC3)c2)s1,,-4.77% (inactive)
Cc1c(OC(C)C(=O)NCC2CCC(C(=O)O)CC2)ccc2c1oc(=O)c1ccccc12 (stereo not drawn),,-4.44% (inactive)
Cc1ccc2c(c1)C1CN(C)CCC1N2S(=O)(=O)c1cccc(F)c1 (stereo not drawn),,-0.876% (inactive)
CCOC(=O)Cc1csc(NC(=O)Nc2ccccc2)n1,,2.6% (inactive)
O=C(OCC(=O)N1CCCCCC1)c1cnc(Cl)c(Cl)c1,,0.852% (inactive)
Cc1c(NS(=O)(=O)c2ccc(NC3CCCC3)c([N+](=O)[O-])c2)c(=O)n(-c2ccccc2)n1C,,-7.18% (inactive)
CC1CCCN(C(=O)c2cc(-c3ccco3)nc3ccccc23)C1 (stereo not drawn),,-0.376% (inactive)
Cc1ccc(NC(=O)C(c2ccccc2)N2CCN(C(=O)c3ccco3)CC2)cc1 (stereo not drawn),,-8.06% (inactive)

SMILES,Potency,"activity, negative = inhibition"
CCOc1ccccc1OCC(=O)Nc1ccccc1C(=O)NC1CC1,,-6.53% (inactive)
O=C1N/C(=C/c2cccn2-c2ccccc2)C(=O)N1c1cccc(Cl)c1,,6.45% (inactive)
COc1ccc(S(=O)(=O)N2CCOC23CCN(S(=O)(=O)c2ccc([N+](=O)[O-])cc2)CC3)cc1,,-11% (inactive)
COc1ccccc1Nc1nc(N)nc(CN(C)C2CCCCC2)n1,15.8 µM (active),
CCN(CC)S(=O)(=O)c1ccc(N2CCOCC2)c(NC(=O)C(C)Oc2ccc(F)cc2)c1 (stereo not drawn),,-4.04% (inactive)
Cc1nnc(SCC(=O)Nc2cccc(N)c2)n1-c1ccccc1,,-2.05% (inactive)
Cc1cc(C)cc(NS(=O)(=O)Cc2ccccc2)c1,,0.725% (inactive)
COc1ccc(Cc2nnc(N/N=C/c3ccccc3O)[nH]c2=O)cc1OC,8.91 µM (active),
CCc1ccc(NC(=O)c2ccc(Cn3cc([N+](=O)[O-])cn3)cc2)cc1,,7.42% (inactive)
O=C(CC1N=C2c3ccccc3N=C(SCc3ccccc3Cl)N2C1=O)NCc1ccco1 (stereo not drawn),,-7.4% (inactive)
COC(=O)c1ccc2ccccc2c1OC1OC(CO)C(O)C(O)C1NC(C)=O (stereo not drawn),,4.66% (inactive)
COc1ccc(-c2noc(CCC(=O)N3CCN(c4cccc(C)c4)CC3)n2)cc1,,-5.84% (inactive)
O=C1N/C(=C/c2cccs2)C(=O)N1Cc1ccc(F)cc1,,7.41% (inactive)
Clc1cccc(CN2COc3c(cc(Cl)c4cccnc34)C2)c1,,-15.3% (inactive)
Cc1csc(=O)n1CC(=O)Nc1ccc(S(C)(=O)=O)cc1,,-8.83% (inactive)
O=C(NNS(=O)(=O)c1ccc(F)cc1)c1ccc([N+](=O)[O-])cc1Cl,,1.2% (inactive)
CSC1=N/C(=C\c2ccc3c(c2)OCO3)C(=O)S1,,-5.37% (inactive)
O=c1[nH]c(SCc2ccccc2)nnc1-c1ccccc1,,47.2% (inactive)
Cc1ccc2nc(-c3ccccc3)cc(C(=O)O)c2c1,,-3.25% (inactive)
COC(OC)c1ccnc(SCc2ccccc2Cl)n1,,30.5% (inactive)
Oc1c(CN2CCCC2)cc(COCc2ccccc2)c2cccnc12,inactive and 28.2 µM (active),
COCC(=O)N1CCCC(C(=O)c2ccc(C(F)(F)F)cc2)C1 (stereo not drawn),,0.665% (inactive)
C=CCOc1cccc(C2NC(=O)c3ccccc3O2)c1 (stereo not drawn),,0.914% (inactive)
O=C(COC(=O)c1cccnc1Cl)NC12CC3CC(CC(C3)C1)C2,,2.98% (inactive)
COc1ccc(CCNC(=O)COC(=O)c2cnc(Cl)c(Cl)c2)cc1,,-1.86% (inactive)
COc1ccccc1C(CNC(=O)c1cccc(NS(=O)(=O)c2ccc(Br)cc2)c1)N(C)C (stereo not drawn),,5.64% (inactive)

SMILES,Potency,"activity, negative = inhibition"
Cc1c(NC(=O)/C=C/C(=O)O)cccc1[N+](=O)[O-],,4.64% (inactive)
CCN(CC(=O)NCc1ccc(F)cc1)S(=O)(=O)c1ccc(Cl)s1,,11.7% (inactive)
CC(C)N(C(=O)CSc1nnc(NC2CC2)s1)c1ccccc1,,2.8% (inactive)
NC(=O)c1ccc(Nc2ccc3nonc3c2[N+](=O)[O-])cc1,,2.69% (inactive)
O=C(CN1CCN(c2ccccc2O)CC1)NC(=O)NCc1ccccc1,,-7.24% (inactive)
O=C(NCCC1CCCCN1S(=O)(=O)c1ccccc1)C(=O)NCC1CCCO1 (stereo not drawn),,2.06% (inactive)
CN(CC(=O)O)C(=O)c1ccccc1,,1.31% (inactive)
O=C(COC(=O)c1ccc(F)cc1F)Nc1ncccn1,20 µM (active),
Cc1nn(Cc2ccccc2)c(C)c1C(=O)N1CCN(CC(=O)Nc2ccccc2Cl)CC1,,4.62% (inactive)
Cc1cccc(N=C2NC(=O)/C(=C/c3cn(C)c4ccccc34)S2)c1,,-12.5% (inactive)
Cc1ccc(C)n1C(Cc1ccccc1)C(=O)O (stereo not drawn),5.62 µM (active),
N#Cc1ccccc1CN1C(=O)S/C(=C/c2cccn2-c2cccc(C(=O)O)c2)C1=O,22.4 µM (active),
COc1ccc(-c2nnc(SCC(=O)c3cccs3)o2)c(OC)c1,,-4.94% (inactive)
O=C(c1ccc(F)cc1)N1CCC(C(=O)N2CCN(S(=O)(=O)c3ccccc3Br)CC2)CC1,,9.56% (inactive)
Oc1ccc2ccccc2c1C=Nc1ccccc1,,-9% (inactive)
CCOC(=O)c1sc2nc(C)[nH]c(=O)c2c1C,,3.08% (inactive)
O=C1c2ccccc2C(=O)c2c1cccc2N1CCN(CCO)CC1,,-14.1% (inactive)
CCN(CC(=O)Nc1ccccc1C(F)(F)F)C(=O)C1CCN(C(=O)Nc2ccccc2)CC1,,-3.3% (inactive)
FC(F)(F)c1nc2ccccc2nc1N/N=C/c1ccc(Cl)cc1,,-3.16% (inactive)
CC(=O)N1c2ccc(S(=O)(=O)N3CCCC(C(=O)Nc4ccc(C)cc4C)C3)cc2CC1C (stereo not drawn),,-1.87% (inactive)
CCc1nnc(NC(=O)/C=C/c2ccc(C)o2)s1,,5.81% (inactive)
COc1ccc(Cl)cc1NC(=O)CN(C)C(=O)c1cc2ccccc2cc1OC,,-1.92% (inactive)
CSc1nnc(SCc2nc3sc(C(=O)O)c(C)c3c(=O)[nH]2)s1,3.16 µM (active),
CC1CCCCC1NCC(=O)Nc1ccccc1C(=O)Nc1ccccc1 (stereo not drawn),,11.2% (inactive)
c1ccc(NCc2cccc3ccccc23)nc1,,25.5% (inactive)
COc1ccc(NS(=O)(=O)c2ccc(C)c(C(=O)N(C)Cc3ccc(OC)cc3OC)c2)cc1,,-0.449% (inactive)

SMILES,Potency,"activity, negative = inhibition"
COc1ccccc1Nc1nc(N)nc(CSC(=S)N2CCOCC2)n1,,-0.65% (inactive)
Cc1ccccc1NC(=O)CSC(=O)c1ccccc1,,-7.88% (inactive)
COc1cccc2c(C)c(C(=O)O)[nH]c12,25.1 µM (active),
O=C(N/N=C/c1ccco1)c1ccc(C(=O)N/N=C/c2ccco2)o1,,-10.8% (inactive)
COC(=O)[C@]1(Cc2ccccc2)N[C@H](CN(C)S(=O)(=O)c2ccc(OC(F)(F)F)cc2)[C@@H]2C(=O)N(C)C(=O)[C@@H]21,,-0.744% (inactive)
O=C1CCCC(O)=C1N=Nc1ccc(S(=O)(=O)N2CCOCC2)cc1,,-5.64% (inactive)
COc1ccc2c(CC(=O)NNC(=O)c3ccccc3F)coc2c1,,1.74% (inactive)
CCOc1ccc(-n2c(O)c(/C=N/Nc3nnc(C)c(=O)[nH]3)c3ccccc3c2=O)cc1,,-28% (inactive)
O=C(COC(=O)c1ccco1)Nc1ccc(Cl)cn1,,-4.51% (inactive)
Cc1ccccc1NC(=O)CN1C(=O)N/C(=C\c2cccn2-c2cccc(C(=O)O)c2)C1=O,3.55 µM (active),
Cc1occc1C(=O)Nc1cccc(S(=O)(=O)N2CCOCC2)c1,,-5.85% (inactive)
CCOC(=O)c1ccccc1NS(=O)(=O)c1c(C)nc2sccn2c1=O,,1.45% (inactive)
CCCCn1c(N)c(N(CC(C)C)C(=O)CN(C)S(=O)(=O)c2ccc(F)cc2)c(=O)[nH]c1=O,,5.09% (inactive)
CC(Sc1ccccc1F)C(=O)Nc1cccc(S(=O)(=O)N2CCOCC2)c1 (stereo not drawn),,4.02% (inactive)
Cc1ccnc(SCC(=O)Nc2cccc(S(=O)(=O)N3CCOCC3)c2)n1,,-1.74% (inactive)
Cc1cc([N+](=O)[O-])ccc1NC1CCCC1,,-12.3% (inactive)
CN(C)c1ccc(-n2cccc2/C=C2/SC(=Nc3ccc(F)cc3)NC2=O)cc1,,-2.95% (inactive)
COCCNC(=O)Nc1ccc2nc(-c3ccco3)c(-c3ccco3)nc2c1,2.82 µM (active),
O=C(NCC#CCSc1nnc(-c2cccc3ccccc23)o1)c1cccs1,inactive and 10 µM (active),
CC(C)(C)OC(=O)NCCCCCNC(=O)c1nc[nH]c1C(=O)NCc1ccccc1,,-12.7% (inactive)
O=C(Nc1nnc(SCc2ccccc2)s1)c1ccco1,,-1.74% (inactive)
Cc1ccccc1Nc1nc(N)nc(CSc2ccccc2)n1,,-6.78% (inactive)
CCOC(=O)c1sc2nc(CSc3ccccc3)[nH]c(=O)c2c1C,,6.68% (inactive)
O=C(CSc1nc2ccccc2c(=O)n1-c1ccccc1F)N1CCOCC1,,2.61% (inactive)
CN(C)c1ccc(C2N(C)C(=O)c3ccccc3N2C)cc1 (stereo not drawn),,-3.44% (inactive)
